Measurements reported in PubChem BioAssay (NCI).
This is part of a sample that, as a whole, favours compounds with a hit. Of some 83,000 tested, about 20% had one in any assay.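 48-hour exposure, single concentration, 96-well plates; percent growth endpoint where 0 means no net growth. Active: below 10.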 Unmarked numbers belong to inactive results. Calls of active or inactive are those of the source.

Assays:
Test in all cases: NCI-60 one-dose screen, 48 h (100 = growth as untreated, 0 = no growth, -100 = all killed)
Conditions in all cases: 10 µM unless noted
[1] = test system: HCT-15 colon
[2] = test system: HT29 colon
[3] = test system: SNB-75 CNS
[4] = test system: SNB-19 CNS
[5] = test system: U251 CNS
[6] = test system: PC-3 prostate
[7] = test system: SK-MEL-5 melanoma
[8] = test system: LOX IMVI melanoma
[9] = test system: SK-MEL-28 melanoma
[10] = test system: UACC-62 melanoma

Row | SMILES | growth [1] | growth [2] | growth [3] | growth [4] | growth [5] | growth [6] | growth [7] | growth [8] | growth [9] | growth [10]
1 | COc1cc(CNC(=O)CCCCC[P+](c2ccccc2)(c2ccccc2)c2ccccc2)c(OC)c2c1OCO2 | 99.8% | 45.2% | 68.5% | 53.6% | 63.7% | 63.2% | 84.3% | 61% | 42.1% | –
2 | COc1cc(-c2cc(=O)oc3cc(O)ccc23)cc(OC)c1OC | 91.3% | 95.1% | 74.5% | 95.3% | 96.7% | 71.9% | 91.4% | 97.1% | 99.3% | –
3 | COc1ccc(C(=O)/C=C/c2ccc(OCc3ccccc3)c(OC)c2)cc1OC | 45.8% | 10.6% | 34.1% | 87.1% | 10.1% | 46% | 66.1% | 34.3% | 89.6% | –
4 | C=C1C(=O)O[C@H]2[C@H]1CC/C(COC(=O)NCCc1c[nH]c3ccc(Cl)cc13)=C\CC[C@@]1(C)O[C@@H]21 | -66.6% (active) | -73.6% (active) | -54.6% (active) | 32.4% | -41.4% (active) | 1.04% (active) | -15.2% (active) | -82.4% (active) | -71.9% (active) | -51.7% (active)
5 | COc1ccc(/C=C(/c2ccccc2)[N+](=O)[O-])cc1 | -35% (active) | -26.7% (active) | -85.5% (active) | -19% (active) | -95.4% (active) | -56.7% (active) | -91.5% (active) | -89.6% (active) | -17.7% (active) | –
6 | CCN(CC)CCOC(COc1cc(C)cc(C)c1)COc1cc(C)cc(C)c1 | 34.5% | 10.3% | 61.4% | 47.5% | 32.5% | 33.6% | -88.5% (active) | -12% (active) | 39.6% | –
7 | COc1ccc(C2CC(c3cccc(Nc4ccncc4)c3)=NN2c2ccccc2)cc1 (stereo not given) | -22.9% (active) | -3.3% (active) | 65.3% | 84.3% | 8.79% (active) | 37.3% | 49.2% | 28.5% | -88.3% (active) | –
8 | COc1cc(NCC(C)(O)CN(CC(C)C)CC(C)C)c2nc(C)ccc2c1 (stereo not given) | 67.7% | 82% | 81.4% | 87.9% | 94.9% | 64.5% | 86.4% | 86.7% | 99.3% | –
9 | O=C1C(=O)c2c(nc3ncccn23)-c2ccccc21 | -67.2% (active) | -17.2% (active) | -92.8% (active) | -88% (active) | -84% (active) | -4.28% (active) | -99.4% (active) | -88% (active) | -85.7% (active) | –
10 | O=C(Nc1nc2ccc(S(=O)(=O)Nc3ccc(C4(C(F)(F)F)CC4)cc3)cc2[nH]1)c1cnccn1 | 29.5% | 15.6% | -27.1% (active) | 40.3% | 38% | 27.7% | 26.1% | 38.3% | 57.2% | –
11 | CC(=O)Nc1ccc(C(=O)Nc2cc(-c3ccccc3)ccc2N)cc1 | 85.7% | 50.7% | 60.4% | 91.7% | 78.1% | 64.7% | 68.3% | 71.3% | 56.6% | 39.5%
12 | CCOC(=O)N1CCc2c(sc3nc4nc[nH]n4c(=O)c23)C1 | 102% | 100% | 89.4% | 106% | 100% | 92.7% | 104% | 94.6% | 115% | 98.8%
13 | COc1ccc(-c2nc(SC(C)C)nc(NNC(N)=O)c2C#N)cc1 | 58.6% | 106% | 59.1% | 89% | 93.5% | 75.9% | 89.1% | 76.7% | 93% | –
14 | Cc1ccc(C(=O)Nc2ccccc2C(=O)N/N=C(\c2ccccc2)c2ccccn2)cc1 | 29.1% | 24.9% | 22.1% | 26.2% | 22.6% | 33.1% | -4.18% (active) | 5.79% (active) | 32.4% | 5.33% (active)
15 | CCCCCCCCOc1ccc(/C=N/Nc2cc(C)nc3ccc(Cl)cc23)cc1 | -82.3% (active) | -55.9% (active) | 52.2% | 9.5% (active) | -61% (active) | -62.9% (active) | 96% | -90.7% (active) | – | –
16 | Cc1c(C2=CCCCC2)c2ccccn2c1C(=O)c1cccc(S(=O)(=O)N2CCOCC2)c1 | 83.9% | 59.5% | 57.8% | 101% | 91.4% | 71.1% | 104% | 89.1% | 101% | –
17 | CC[C@H](CC[C@@H](C)[C@H]1CC[C@H]2[C@@H]3CC=C4C[C@@H](OCCc5nn[nH]n5)CC[C@]4(C)[C@H]3CC[C@]12C)C(C)C | 102% | 94.8% | 107% | 110% | 105% | 112% | 111% | 99.9% | 110% | –
18 | O=C(CSc1nc2sc3c(c2c(=O)n1Cc1ccccc1)CCCC3)N1CCN(c2ccccc2)CC1 | 94.8% | 90.2% | 79.4% | 110% | 90.8% | 83.2% | 98.5% | 97% | 106% | 96%
19 | CCOC(=O)c1c(C)nc2c(c1N)C(=O)C(=O)N2Cc1ccc(C(F)(F)F)cc1 | 24.1% | 65.1% | 62.2% | 59.3% | 41% | 43.7% | 66.7% | 54.1% | 74.8% | 42.8%
20 | COc1cccc2c1C(=O)c1c(O)c3c(c(O)c1C2=O)C[C@@](O)(C(=O)CO)C[C@@H]3O[C@H]1C[C@H](N)[C@@H](O)[C@H](C)O1 | 40.5% | -14.8% (active) | -66.2% (active) | 10% | 3.07% (active) | -0.191% (active) | -83.1% (active) | 0.955% (active) | – | –
21 | CN(C)c1ccc(-c2c(C#N)c(N)n3nc(N)c(C#N)c3c2C#N)cc1 | 81.8% | 83.5% | 88.5% | 95.4% | 90.1% | 76.6% | – | 8.51% (active) | 96.3% | 113%
22 | FCc1nc2nc(Cl)c(Cl)nc2[nH]1 | 103% | 99.4% | 91.2% | 94.9% | 101% | 95.2% | – | 95.3% | 105% | 94.9%
23 | C=C1C(=O)O[C@H]2[C@H]1CC/C(COC(=O)CCCCCC(=O)OC/C1=C/CC[C@@]3(C)O[C@H]3[C@H]3OC(=O)C(=C)[C@@H]3CC1)=C\CC[C@@]1(C)O[C@@H]21 | 0.552% (active) | 3.42% (active) | 46.5% | 62.4% | 47.8% | 29.8% | – | -53.5% (active) | 18.5% | 8.53% (active)
24 | Cc1c(C(=O)NO)sc2ncnc(Nc3ccc(NC(=S)Nc4ccccc4)cc3)c12 | 95.4% | 103% | 87.9% | 96.5% | 104% | 106% | 101% | 93.8% | 105% | –
25 | O=C(N/N=C/c1cccnc1)c1ccccc1Nc1cccc(C(F)(F)F)c1 | 71.7% | 91.7% | 83% | 84.8% | 92.1% | 88.8% | – | 78.6% | 85.5% | 102%
26 | CN1CCN(C(=O)[C@]2(C)CC[C@]3(C)CC[C@]4(C)C(=CC(=O)[C@@H]5[C@@]6(C)CCC(=O)NC(C)(C)[C@@H]6CC[C@]54C)[C@@H]3C2)CC1 | 94.6% | 86.9% | 73.7% | 97.8% | 86.7% | 88.8% | – | 84.6% | – | 97.3%
27 | CCn1ccnc1C(=O)/C=C/c1ccc(CC(=O)Nc2ccc(F)cc2)cc1 | 13.2% | -27.6% (active) | 6.23% (active) | 14.9% | 10.5% | 33% | 29.3% | 13.9% | 79.8% | –
28 | Nc1c(C(=O)Nc2ccc(Cl)cc2)cc(-c2nc3ccccc3s2)c(=O)n1NS(=O)(=O)c1ccc(Cl)cc1 | 96.7% | 104% | 84.1% | 99.8% | 104% | 104% | 96.4% | 99.3% | 109% | –
